Laboratory results as given in PubChem BioAssay AID2676 (National Center for Advancing Translational Sciences (NCATS), 2010).
Hit rate of the full screen: of about 370,000 compounds, about 1,100 (0.3%) were called active. Another 1% or so got no clear call; they are omitted. This excerpt belongs to a sample that is enriched for actives. Unmarked numbers belong to inactive results. The call rests on the fitted dose curve; in most records, active means well fitted activation curve with a large enough effect; inconclusive means small, poorly fitted or top-dose-only effect; inactive means flat fitted curve, though single readings scatter.

molecular target: Relaxin receptor 1 (Homo sapiens) (UniProt Q9HBX9); assay: qHTS Assay for Agonists of the Relaxin Receptor RXFP1; settings: HEK293T-RXFP1 cAMP TR-FRET, 30 min; series mostly up to 57.5 µM; activation: at the top concentration; further: nearly all actives have a fitted effect of over 60% in size
Sequence (Q9HBX9 whole entry, looked up): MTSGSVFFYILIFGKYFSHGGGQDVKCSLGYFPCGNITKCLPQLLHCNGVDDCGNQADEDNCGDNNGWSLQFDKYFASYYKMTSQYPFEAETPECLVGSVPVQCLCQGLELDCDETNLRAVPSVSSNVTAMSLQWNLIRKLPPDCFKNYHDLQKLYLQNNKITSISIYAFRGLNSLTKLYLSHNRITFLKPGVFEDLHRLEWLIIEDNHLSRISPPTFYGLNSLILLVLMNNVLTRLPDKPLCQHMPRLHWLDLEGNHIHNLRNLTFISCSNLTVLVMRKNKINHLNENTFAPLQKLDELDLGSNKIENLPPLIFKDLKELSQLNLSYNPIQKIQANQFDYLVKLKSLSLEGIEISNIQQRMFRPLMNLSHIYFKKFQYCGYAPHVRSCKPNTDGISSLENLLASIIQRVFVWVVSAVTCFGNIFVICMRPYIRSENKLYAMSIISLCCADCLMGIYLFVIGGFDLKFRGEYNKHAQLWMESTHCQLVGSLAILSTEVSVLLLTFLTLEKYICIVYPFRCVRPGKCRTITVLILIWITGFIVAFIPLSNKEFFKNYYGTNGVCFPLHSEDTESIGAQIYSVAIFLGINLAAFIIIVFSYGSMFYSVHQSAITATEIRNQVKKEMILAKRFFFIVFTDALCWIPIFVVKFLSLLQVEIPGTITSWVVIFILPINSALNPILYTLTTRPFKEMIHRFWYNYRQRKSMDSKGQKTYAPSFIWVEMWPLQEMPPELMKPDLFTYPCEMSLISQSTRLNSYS
Description: NIH Chemical Genomics Center [NCGC] NIH Molecular Libraries Probe Production Centers Network [MLPCN] MLPCN Grant: R03 MH085705-01A1 Assay Submitter (PI): Alexander Agoulnik NCGC Assay Overview: The relaxin hormone is involved in the variety of biological functions in normal tissues and diseases. The role of relaxin is well-established in female reproduction and parturition, mammary gland and endometrial development, maintenance of myometrial quiescence during pregnancy. Relaxin signaling through its G protein-coupled receptor (GPCR) RXFP1 results in ECM remodeling through regulation of collagen deposition, cell invasiveness, proliferation and overall tissue homeostasis. […] Recombinant human relaxin (rhRlx) is currently being tested in clinical trials as a protective agent in congestive heart failure, in treating severe preeclampsia, and as an anti-fibrotic agent in systemic sclerosis. Upon relaxin binding RXFP1 activation leads to the activation of adenylate cyclase (AC) via Gs. cAMP will activate PKA, which phosphorylates many signaling proteins. Thus, detection of cAMP increase is an easy and reliable indication of relaxin receptor activation. To screen for agonists of the relaxin receptor, a HEK293T cell line stably transfected with RXFP1 was used. RXFP1 activation was assayed by changes in cAMP levels as detected with a time-resolved fluorescence energy transfer (TR-FRET) cAMP detection kit.
NCGC Assay Protocol Summary: This is a cell-based assay for cAMP second messenger response to screen for agonists of the RXFP1 receptor. The assay was conducted in the presence of a PDE4 inhibitor (Ro 20174). The cells were lysed and the cAMP levels were measured with a TR-FRET cAMP kit. Presence of cAMP in the cell lysate disrupts binding between the cryptate-labeled anti-cAMP and d2-labeled cAMP pair, leading to a decrease in the TR-FRET signal. Data were normalized to the controls for basal activity (buffer only) and 100% activity (29 nM porcine relaxin). The EC50 values were determined from concentration-response data modeled with the standard Hill equation 1536-well assay protocol for the HEK293 RXFP1 cAMP assay: (1) Add 3 ul HEK293 RXFP1 cell culture. 2000 cells/well in DMEM/F12, 10% FBS, 1x Pen/Strep (dispensed offline with MultiDrop Combi). (2) Incubate 16-24 hr at 37C, 5% CO2. (3) Add 1 ul 400uM Ro20174 in DPBS, 0.05% BSA, 0.005% Tween 20. (3) Add 23 nl compounds in DMSO solution. Final concentration was 0.5 - 58 uM. (4) Incubate 30 min at 37C, 5% CO2. (5) Add 1 ul cAMP-d2 in lysis buffer (HTRF cAMP HiRange kit, CisBio). (6) Add 1 ul anti-cAMP antibody-cryptate in lysis buffer (HTRF cAMP HiRange kit, CisBio). (7) Incubate 30 min at room temperature. (6) Detect the assay plate in a ViewLux plate reader (PerkinElmer) with Ex=320 nm, Em1=615 nm and Em2=665 nm. Keywords: relaxin, RXFP1, RXFP2, G-protein coupled receptor, cAMP, agonist, high throughput screening, MLSMR, MLSCN, NIH Roadmap, qHTS and NCGC
On the % scale 0 is the no-effect control and ±100 the full control effect; potency means the concentration at half of the fitted maximal effect.

Structure (SMILES)	activation [%]	Potency
CC(=O)N1CCCc2cc(S(=O)(=O)Nc3ccc(Cl)cc3F)ccc21	-0.63	–
CCN(CC)c1ccc(C2C(C(N)=O)=C(C)Nc3nc(SCc4ccccc4)nn32)cc1 (centres undefined)	3.85	–
O=C(COc1ccc(Cl)cc1)Nc1ccccc1OCc1cc(=O)n2ccccc2n1	6.2	–
Cc1c(Cl)cccc1NC(=O)Cn1cc(C(=O)c2cccs2)c2ccccc21	2.58	–
Cc1ccccc1NC(=O)Cn1c(=O)n(CCCCC(=O)NCc2ccccc2Cl)c(=O)c2ccccc21	-0.36	–
Cc1cccc(Cn2c(SCc3ccc(C(=O)N4CCC(C)CC4)cc3)nc3ccncc32)c1	-0.29	–
C#CC(C)(C)NC(=O)CSc1nc2c(c(=O)n(C)c(=O)n2C)n1CCCC	5.88	–
CCCCn1c(SCC(=O)N2CCOCC2)nc2c1c(=O)n(C)c(=O)n2C	–	15.8 µM (active)
CCCSc1ncc(Cl)c(C(=O)Nc2c(C(=O)Nc3ccccc3)oc3ccccc23)n1	1.04	–
Cc1nn(C(=O)c2c(F)cccc2F)c(C)c1S(=O)(=O)N1CCOCC1	0.115	–
COc1ccc(C(=O)COC(=O)Cn2cnc3c2c(=O)n(C)c(=O)n3C)c(OC)c1	–	15.8 µM (active)
COc1ccc(NC(=O)NC(C)c2c(-n3cccc3)sc(C)c2C)cc1OC (centres undefined)	1.3	–
Cc1cc2c(cc3c(SCc4cccc(Cl)c4)nnc(C)n32)o1	–	22.4 µM (active)
Cc1cc2c(cc3c(SCc4nc(-c5ccccc5)oc4C)nnc(C)n32)o1	21.8	–
O=C(CSCc1cnn(-c2ccccc2)c1-n1cccc1)NCc1ccc(Cl)cc1	0.103	–
COc1ccc(NC(=O)CCc2nnc3n(CC(C)C)c(=O)c4ccccc4n23)cc1OC	1.01	–
CCOc1ccc(C2C(=O)N(C3CCCCC3)CC(=O)N2CCC2=CCCCC2)cc1OC (centres undefined)	2.13	–
O=C(CSc1nccn1-c1ccc(F)cc1)Nc1cccc2ccccc12	-0.361	–
COc1cccc(CNC(=O)Cn2ncn3c(cc4ccccc43)c2=O)c1	4.71	–
Fc1ccc(Nc2nc(SCc3ccccc3Cl)nc3ccccc23)cc1	-0.424	–
CCc1ccc(NC(=O)CN2CCSc3ccc(S(=O)(=O)N4CCCC4)cc32)cc1	1.82	–
CC1(C)Cc2nc3sc4c(SCC(=O)NC(c5ccccc5)c5ccccc5)ncnc4c3cc2CO1	–	3.16 µM (active)
COc1cccc(-c2nc(CS(=O)(=O)CC(=O)N3CCN(c4cc(C)ccc4C)CC3)c(C)o2)c1	-2.79	–
CCc1ccc(-n2c(SCc3cc(=O)n4cc(Br)ccc4n3)nc3[nH]ncc3c2=O)cc1	–	20 µM (active)
COc1ccccc1CCNC(=O)CSc1nnc2ccc(-c3cccnc3)nn12	21.2	–

Structure (SMILES)	activation [%]	Potency
Cn1c(=O)c2c(ncn2CC(=O)N2CCN(c3ccccc3)CC2)n(C)c1=O	5.92	–
Fc1ccc(-c2nn(-c3ccccc3Cl)c3c2cnc2ccccc23)cc1	1.05	–
Cc1ccc(C)n1-c1nnc(N2CCC(C(=O)NCc3ccccc3Cl)CC2)s1	-1.52	–
CCOC(=O)CNC(=O)CSc1ccc2nnc(-c3cccnc3)n2n1	–	17.8 µM (active)
O=C(Cn1nc(Cc2cccnc2)c2ccccc2c1=O)N1CCN(c2ccccc2F)CC1	1.65	–
Cc1cccc2nc(CSc3nc4[nH]ncc4c(=O)n3-c3cccc(Cl)c3)cc(=O)n12	0.541	–
CCN(CC)S(=O)(=O)c1ccc(C(=O)N=c2sc3cccc(OC)c3n2C)cc1	3.69	–
O=C(Nc1ccccc1Br)c1cc(CN2CCCC2)on1	2.48	–
O=C(Nc1ccc2nc(SCC(=O)N3CCCc4ccccc43)sc2c1)c1ccc(Cl)cc1	-0.685	–
COc1ccc(CCNC(=O)CCCCn2c(=O)c3ccccc3n(Cc3ccccc3C)c2=O)cc1OC	-0.919	–
Cc1ccc(NC(=O)CCCn2c(=O)c3cccn3c3ccccc32)cc1Cl	-3.2	–
O=C(CN1CCN(Cc2ccc(Cl)cc2)C1=O)NCc1ccc(F)cc1	3.31	–
COc1ccc(Cn2ccnc2SCC(=O)Nc2ccc3c(c2)OCO3)cc1	0.543	–
Cc1ccc(Cl)cc1N1CCN(S(=O)(=O)c2cc3[nH]c(=O)c(=O)[nH]c3cc2C)CC1	-0.379	–
Cc1cc(NS(=O)(=O)c2ccc(NC(=O)c3ccccc3C)cc2)nc(C)n1	0.704	–
CCC(C)c1ccc2oc(-c3ccc(NC(=O)c4cc5ccccc5o4)cc3)nc2c1 (centres undefined)	13.4	–
Cc1ccc(CCNC(=O)c2ccc3c(c2)nc2n3CCC(C)C2)cc1 (centres undefined)	-2.6	–
O=C1CN(C(=O)Nc2ccccc2C(F)(F)F)C(c2ccccc2)c2c(sc3c2CCCC3)N1 (centres undefined)	-3.54	–
Cc1ccc(CNC(=O)CCc2c(C)nc3nc(CNC(=O)OC(C)(C)C)nn3c2C)cc1	0.404	–
COc1cccc(-n2cc(C(=O)NCc3cccc(Cl)c3)c3ccccc3c2=O)c1	1.08	–
Cc1cc(C)cc(OCC(=O)Nc2nc(-c3ccc(F)cc3)ns2)c1	16.4	–
O=C(COc1ccc2c3c(c(=O)oc2c1)CCC3)NC1CCCCC1	3.76	–
COc1cccc(Cn2c(CNS(=O)(=O)c3ccc(Cl)s3)nc3cccnc32)c1	1.25	–
CC(=O)N1CCCc2ccc(NS(=O)(=O)c3ccc(F)cc3F)cc21	-0.645	–
